VP16 counter – inhibits Gal4-VP16 luciferase reporter, ROR gamma counter-screen; Drosophila S2 Gal4-VP16 UAS-luciferase, luminescence, 20 h; Potency, µM (series often up to 53.6 µM), for the others: at the top dose activity, negative = inhibition, most hits filed as inhibitors; 310,000 tested, 3.5% active; AID 2546;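 further: Gal4-VP16 expression switched on by copper sulfate through the metallothionein promoter; nearly all actives have a fitted effect of over 50% in size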
DT40 TDP1 CPT – growth inhibition of DT40 Tdp1-/-;hTDP1 cells with camptothecin (screen for TDP1 inhibitors). chicken DT40 Tdp1-/-;hTDP1 cells + 20 nM CPT, ATP luminescence, 48 h. Potency, µM (series often up to 46.2 µM), for inactives: at the highest dose activity change, negative = growth inhibition, hits mostly inhibitors. 420,000 tested, 12% active. AID 686979; further: nearly all actives have a fitted effect of over 55% in size
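Chicken DT40 Tdp1-/- cells stably complemented with human TDP1 were seeded at 400 cells/well in medium containing 20 nM camptothecin, exposed to pin-transferred compounds, and grown at 37 °C for at least 48 hr. Viability was read as ATP luminescence.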
TDP1 inh – inhibitors of human tyrosyl-DNA phosphodiesterase TDP1; recombinant TDP1, AlphaScreen DNA substrate cleavage; Potency, µM (series often up to 130 µM), inactives show top-dose activity change, negative = inhibition, actives largely listed as inhibitors; 350,000 tested, 0.28% active; AID 485290; further: nearly all actives have a fitted effect of over 40% in size
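AlphaScreen read-out: signal falls as enzyme removes the 3' tyrosine-FITC from a 5'-biotinylated DNA oligo (15 nM, 5 min, RT). Enzyme was E. coli-made recombinant Tdp1 at 1 nM, exposed to compound for 15 min beforehand; beads 10 ug/ml, 10 min.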
DT40 TDP1 no CPT – qHTS for Inhibitors of human tyrosyl-DNA phosphodiesterase 1 (TDP1): qHTS in cells in absence of CPT; DT40 Tdp1-/- hTDP1 cells, no CPT, ATP luminescence, 48 h; Potency, µM (highest dose often 46.2 µM), without a hit: top-dose activity change, negative = growth inhibition, actives largely listed as inhibitors; AID 686978, 2013; 420,000 tested, 15% active; further: nearly all actives have a fitted effect of over 55% in size
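Cells were dispensed at 400 per well, compounds added by pin tool, plates incubated ≥48 hr at 37 °C, then CellTiter-Glo added for 30 min at room temperature before luminescence reading. Line: DT40 Tdp1-/- complemented with hTDP1; camptothecin omitted.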
RORgamma inh – blocks mouse ROR gamma transcriptional activity | P51450 | Drosophila S2 Gal4-RORgamma UAS-luciferase reporter, 20 h | Potency, µM (top dose mostly 53.6 µM), for inactives: at the highest dose activity change, negative = inhibition, usual class: inhibitors | 310,000 tested, 5.4% active | AID 2551; further: nearly all actives have a fitted effect of over 60% in size
Target sequence (P51450 whole entry, looked up, the tested form may be a part): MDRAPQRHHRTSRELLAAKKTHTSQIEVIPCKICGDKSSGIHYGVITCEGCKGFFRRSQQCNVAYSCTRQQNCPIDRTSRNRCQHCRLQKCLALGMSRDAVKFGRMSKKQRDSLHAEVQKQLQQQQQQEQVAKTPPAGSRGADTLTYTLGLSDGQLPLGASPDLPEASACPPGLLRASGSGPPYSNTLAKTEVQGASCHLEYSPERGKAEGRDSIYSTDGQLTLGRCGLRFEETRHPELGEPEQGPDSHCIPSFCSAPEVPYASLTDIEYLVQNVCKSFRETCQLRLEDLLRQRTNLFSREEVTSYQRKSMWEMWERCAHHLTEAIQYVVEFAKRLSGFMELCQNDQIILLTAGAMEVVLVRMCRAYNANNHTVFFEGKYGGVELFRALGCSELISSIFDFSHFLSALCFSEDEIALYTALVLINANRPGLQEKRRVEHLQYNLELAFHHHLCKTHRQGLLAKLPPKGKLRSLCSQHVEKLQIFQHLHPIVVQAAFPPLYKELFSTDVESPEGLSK
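ROR gamma transcriptional activity was tracked as Gal4-UAS luciferase output in stably transfected Drosophila Schneider cells, with compound added 1 hr before 700 uM copper sulfate induction and a 20 hr ambient-temperature incubation.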
Starred values were filed as active, the others as inactive; u = inconclusive; x = not tested or not shown; [ ] = remark or other dose. A selection: hits, their analogues and other compounds. The true share with any hit is near 19%. The call rests on the fitted dose curve; in most records, active means well fitted curve in the direction sought with a large enough effect; inconclusive means small, poorly fitted or top-dose-only effect, or another doubt; inactive means no such curve, though single readings can be large; an effect the other way counts as inactive or inconclusive. On the % scale 0 is the no-effect control and ±100 the full control effect; potency means the concentration at half of the fitted maximal effect.

SMILES	VP16 counter	DT40 TDP1 CPT	TDP1 inh	DT40 TDP1 no CPT	RORgamma inh
CCCCNC(=O)C(c1ccc(OCC(=O)OC)c(C(=O)OC)c1)N(CCc1ccccn1)C(=O)CCCCCN1C(=O)NC(c2ccc(-c3ccccc3)cc2)C(C(=O)OCc2ccccc2)=C1C (configuration not stated)	-16%	x	9%	x	23%
CCOc1ccc(-c2nonc2NC(=O)c2oc3ccc(Cl)cc3c2C)cc1	x	0.92µM*	-2%	0.92µM*	x
COc1cccc(N2C(=O)CN(Cc3cc(OC)c(OC)c(OC)c3)C2=S)c1	6%	-3%	x	21µM*	2%
O=C(O)CSc1nnc(CSc2nc3ccccc3s2)n1-c1ccccc1	2%	-11%	-2%	-10%	-6%
CCOC(=O)c1ccccc1NC(=O)CSc1nnc(Cc2cccn2C)n1-c1ccc(C)cc1	-3%	u	8%	u	-3%
CCN(CC)C(=O)[C@H]1CC(CC(=O)NCCCN(C)C)C(=O)N2CCc3c([nH]c4ccccc34)[C@]12C (some centres not stated)	x	4%	0%	1%	x
CCOC(=O)c1scc(-c2ccc(C)cc2)c1S(=O)(=O)N1CCN(c2ccccc2F)CC1	x	15µM*	1%	18µM*	x
O=C(CSc1nc(Nc2ccccc2)nc(N2CCOCC2)n1)Nc1ccccc1Cl	10%	16µM*	7%	11µM*	-30%
CCCC(C)NC(=O)c1ccc(C2SCC(=O)N2Cc2ccco2)cc1 (configuration not stated)	1%	-18%	2%	u	5%
c1cncc(CNc2nc(-c3cccnc3)nc3ccccc23)c1	-1%	u	x	0%	3%
CC(C)(C)c1ccc(Cn2cnc(-c3ccc([N+](=O)[O-])cc3)c2)cc1	u	23µM*	8%	23µM*	u
COc1ccc(NC(=O)COC(=O)c2cc(OC)c(OC)cc2NC(=O)c2ccco2)cc1OC	u	u	8%	21µM*	-28%
COc1cc(/C=N/Nc2nncn2/N=C/c2ccc(O)c(OC)c2)ccc1O	u	u	0%	u	-42%
O=C(COc1ccc2ccccc2c1)N/N=C/c1ccccn1	3%	u	6%	u	u
COc1cc(CNc2ccc3[nH]c(=O)[nH]c3c2)cc(Cl)c1OCc1ccccc1F	x	12µM*	4%	8.2µM*	x
CC(CCc1ccccc1)NC(=O)c1ccc(NC(=O)c2ccccc2)cc1 (configuration not stated)	u	15µM*	3%	10µM*	2.8µM*
COc1ccccc1NC(=O)CSc1nc2nccnc2c(=O)n1CCc1c[nH]c2ccccc12	x	18µM*	5%	15µM*	x
CN(Cc1nc(-c2ccccc2)no1)C(=O)c1ccc2c(c1)OCO2	x	0%	x	-4%	x
COc1ccc(-c2noc(Cn3c(=O)c4ccccc4n(CC(=O)Nc4cccc(C(F)(F)F)c4)c3=O)n2)cc1	x	u	3%	16µM*	x
Cc1ccc(C(=O)N2CCOCC2)cc1[N+](=O)[O-]	1%	-10%	3%	-4%	1%
COc1ccc(CCCc2nnc(SCC(=O)Nc3cc(F)ccc3C)o2)cc1	x	u	x	12µM*	x
Cc1cccc(N2CCN(C(=O)c3cccc(N4C(=O)C5CC=CC(C)C5C4=O)c3)CC2)c1C (configuration not stated)	u	u	0%	23µM*	u
COc1ccc(Cl)cc1NC(=O)C1CCCN(c2ncnc3onc(C)c23)C1 (configuration not stated)	x	18µM*	4%	23µM*	x
CCOC(=O)c1nnsc1-c1ccc(-c2snnc2C(=O)OCC)cc1	-2%	-9%	4%	-9%	6%
C/C(=N\NC(=O)c1ccoc1C)c1ccc(Cl)s1	10µM*	5%	2%[56.1 µM]	4%	11µM*
COc1ccc(N2C(=O)NC3CC2(C)Oc2ccc(Br)cc23)cc1OC (configuration not stated)	0%	-25%	-1%	u	7%
O=C(NCCCN1CCCCC1)c1ccc2c(c1)sc1nc(-c3ccc(F)cc3)cn12	x	4.1µM*	4%	2.3µM*	x
COc1ccc(-c2oc3c(c2C#CC2(O)CCCCC2)C(OC)CCC3)cc1 (configuration not stated)	x	u	x	-29%	x
CCN(c1ccccc1)S(=O)(=O)c1c(-c2ccc(C)cc2)csc1C(=O)OC	x	18µM*	1%	15µM*	x
Cc1ccc(C(=O)N/C(=C/c2ccco2)C(=O)NCCCn2ccnc2)cc1	-20%	-15%	-3%	-2%	1%

Assay outcomes as filed in PubChem BioAssay.
